Hits are enriched below; roughly 9.4% of the tested compounds scored in any of these assays.
FLuc modulator = firefly luciferase modulation, counter-screen for miR-21 project | Potency, µM (series often up to 57.5 µM), for inactives: at the top dose activity change, negative = inhibition, most hits filed as inhibitors | hit rate 6.9% among 360,000 | purified FLuc, Km substrates, luminescence inhibition | P08659 | AID 588342;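 note: plate controls were vehicle for no effect and reference inhibitor for full effect; nearly all actives have a fitted effect of over 55% in size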
Target sequence (P08659 whole entry, looked up): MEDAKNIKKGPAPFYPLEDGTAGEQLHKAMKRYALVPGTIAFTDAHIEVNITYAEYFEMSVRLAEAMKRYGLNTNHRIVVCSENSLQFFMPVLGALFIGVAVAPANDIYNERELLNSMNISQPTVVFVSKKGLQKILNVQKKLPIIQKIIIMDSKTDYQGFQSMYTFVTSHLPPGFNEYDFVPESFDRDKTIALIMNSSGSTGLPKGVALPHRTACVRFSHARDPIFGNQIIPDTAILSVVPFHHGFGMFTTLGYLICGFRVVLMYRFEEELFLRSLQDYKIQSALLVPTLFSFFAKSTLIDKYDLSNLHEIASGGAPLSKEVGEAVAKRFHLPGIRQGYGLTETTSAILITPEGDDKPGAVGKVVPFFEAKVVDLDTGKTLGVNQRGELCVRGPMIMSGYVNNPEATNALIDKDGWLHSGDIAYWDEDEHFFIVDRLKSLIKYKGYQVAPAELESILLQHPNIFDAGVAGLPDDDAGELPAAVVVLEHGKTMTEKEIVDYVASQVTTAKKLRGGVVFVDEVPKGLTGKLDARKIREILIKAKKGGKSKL
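Biochemical qHTS of compounds, final roughly 60 µM downward over six points, against 10 nM purified firefly luciferase using Km concentrations of substrates (10 uM D-luciferin, 10 uM ATP) in Tris acetate pH 7.5 buffer; luminescence output.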
Rab9 promoter act = activates the Rab9 promoter; Huh7 Rab9 promoter-luciferase reporter, luminescence, 24 h; AID 485297; Potency, µM (series often up to 9.22 µM), inactives show at the highest dose activation, negative = inhibition, hits mostly activators; hit rate 2.8% among 320,000; note: % of control where 0% means no effect; nearly all actives have a fitted effect of over 60% in size
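Cell-based reporter: Huh7 stable for Rab9 promoter-driven luciferase, plated in reduced-serum medium with 10% FBS at 1500 cells/well, compound-treated 24 h at 37 °C, luminescence read after 10 min reagent.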
SMN2 splice enh = enhancers of SMN2 splice variant expression; hit rate 2.8% among 210,000; HEK293 SMN2-luciferase splicing reporter, luminescence, 30-36 h; Potency, µM (doses to about 46.1 µM), inactives show top-dose activity change, positive = activation, usual class: activators; note: % of control where 0% means no effect; nearly all actives have a fitted effect of over 55% in size
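HEK293 cells carry an SMN2 […]–luciferase reporter in which exon 7 inclusion puts luciferase in frame. Cells were plated 10-12 h before compound addition, then incubated 30-36 h at 37C. ONE-Glo luminescence was read; sodium butyrate at 4.5 mM final served as control.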
NPC1 promoter act = NPC1 promoter activation | Huh7 NPC1 promoter luciferase reporter, 24 h | AID 485313 | hit rate 2.4% among 320,000 | Potency, µM (titrated, usually from 9.22 µM), for inactives: at the highest dose activation, usual class: activators; note: % of control where 0% means no effect; nearly all actives have a fitted effect of over 60% in size
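Quantitative HTS used a cell-based reporter: Huh7 cells stably bearing the NPC1 promoter upstream of luciferase were treated with compounds for 24 h, and promoter activation was read as luminescence.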
ELG1 repair inh = inhibitors of ELG1-dependent DNA repair in HEK293T cells | hit rate 2.3% among 330,000 | AID 504467 | Potency, µM (titrated, usually from 46.1 µM), without a hit: at the top dose activity change, negative = inhibition, hits mostly inhibitors | HEK293T ELG1-luciferase reporter, luminescence, 16 h; DNA damage induced by 5-fluorouridine; note: % is set by controls: 0 for no effect and ±100 for the full control effect; nearly all actives have a fitted effect of over 55% in size
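5-Fluorouridine DNA damage + compound/DMSO, 2,000 cells/well, 16 h, 37 °C/5% CO2. ONE-Glo, 30 min RT, luminescence. Readout = decrease in reporter signal.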
ELG1 genotoxic = inducers of genotoxicity in HEK293T ELG1-luciferase cells | AID 504466 | Potency, µM (highest dose often 46 µM), for inactives: top-dose activity change, positive = activation, hits mostly activators | HEK293T ELG1-luciferase reporter, luminescence, 16 h | hit rate 1.3% among 330,000; note: % of control where 0% means no effect; nearly all actives have a fitted effect of over 60% in size
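ELG1-luciferase HEK293T cells, 2,000/well; compound pinned in; 16 hr, 37 °C, 5% CO2; ONE-Glo, 30 min RT; luminescence on CCD imager.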
* hit, by the source's call; ? = inconclusive; / = no result shown; ! = a repeat was not active; [ ] = remark or other dose. Calls come from the whole dose curve; as a rule, active = well fitted curve in the direction sought with a large enough effect; inconclusive = small, poorly fitted or top-dose-only effect, or another doubt; inactive = no such curve, though single readings can be large; an effect the other way counts as inactive or inconclusive. Potency is the fitted concentration of half-maximal effect.

SMILES	FLuc modulator	Rab9 promoter act	SMN2 splice enh	NPC1 promoter act	ELG1 repair inh	ELG1 genotoxic
O=C(Nc1noc2ccccc12)c1cccc(F)c1	2.4µM*	/	?	/	/	/
CCN(CC)c1ccc(/C=N/NC(=O)c2ccc(O)cc2)cc1	/	/	3%	/	/	/
Cc1cc(C)nc(NC(=NCCc2c[nH]c3ccccc23)NC(=O)Nc2ccc(Cl)c(Cl)c2)n1	2%	-5%	-9%	-1%	?	-5%
Cc1ccccc1Nc1c(-c2ccc(Br)o2)nc2ccc(Cl)cn12	?	/	5%	/	/	/
O=C(COC(=O)/C=C/c1cccc(F)c1)Nc1ncccn1	0%	-3%	/	1%	-1%	0%
O=C(/C=C/c1cccs1)Nc1ccc(S(=O)(=O)Nc2ncccn2)cc1	-13%	-6%	/	-9%	-4%	0%
Nc1ccccc1SCc1cn2cccnc2n1	-20%	0%	?	17%	?	?
COc1ccc(NC(=O)Nc2ccc3oc(C)nc3c2)cc1	12µM*	?	/	30%	?	?
CCOc1cc(-n2cnnn2)c(OCC)cc1NC(=O)c1cnccn1	-1%	15%	20%	0%	6%	1%
O=C(c1ccco1)N1CCN(c2ccc(N3CCCCC3)nn2)CC1	24µM*	3.2µM*	/	?	?	?
Cc1ccc(Cn2c(=O)c3ccccc3n3c(-c4ccccc4)nnc23)cc1	-2%	/	/	/	/	/
Cc1ccc(CCC(=O)Nc2ccccc2C(=O)O)o1	17µM*	?	/	?	?	?
Cc1cccc(NC(=O)c2cc3c(=O)n(Cc4cccnc4)ccc3nc2C)c1	-6%	/	/	/	/	/
O=C(CCc1nnc(C2CCCCC2)o1)N1CCN(c2ccccc2F)CC1	12µM*	3.5µM*	/	2.5µM*	?	?
C=CCOc1ccc(/C=C2\SC(N)=NC2=O)cc1OC	11µM*	-11%	/	-2%	?	?
O=c1cnn([C@@H]2O[C@H](CO)[C@@H](O)[C@H]2O)c(=O)[nH]1	3%	1%	2µM*	-6%	?	-12%
O=c1c(C(c2ccccc2)c2c(O)sc3ccccc3c2=O)c(O)sc2ccccc12	12µM*	-3%	-25%	1%	-17%	-17%
C=CCn1c(NCc2ccc(N(C)C)cc2)nc2ccccc21	24µM*	13%	30%	18%	?	5%
COc1ccccc1CNC(=O)c1cnn2c(C(F)F)cc(C)nc12	5%	1%	-38%	-1%	23µM*	1%
Oc1cc2c(cc1O)[C@H]1c3ccc(O)c(O)c3OC[C@@]1(O)C2	15µM*	0%	-20%	-2%	10%	2%
O=C(Nc1ccc2ccccc2n1)c1ccccc1	2.4µM*	0.89µM*	/	2.2µM*	?	?
CC(C)C(=O)NC(c1ccco1)c1ccc2cccnc2c1O (configuration not stated)	-2%	-29%	-100%	-31%	2.9µM*	-27%
CC(=O)Nc1nonc1-c1nnc(SCc2ccccc2Cl)n1C	-2%	/	/	/	/	/
O=C1C2C3C=CC(C4CC34)C2C(=O)N1/N=C/c1ccc([N+](=O)[O-])o1 (configuration not stated)	-1%	-14%	29%	-24%	?	?
Cc1ccc(C2=NN(S(C)(=O)=O)C(c3cccs3)C2)cc1 (configuration not stated)	19µM*	3.5µM*	11µM*	1.8µM*	?	?
SMILES	FLuc modulator	Rab9 promoter act	SMN2 splice enh	NPC1 promoter act	ELG1 repair inh	ELG1 genotoxic
COc1ccc(C(=O)Nc2nnc(S(=O)(=O)N3CCC(C)CC3)s2)cc1OC	3.4µM*!	-2%	/	-1%	4%	-1%
Clc1ccc(/C=N/Nc2ccccn2)cc1	6.7µM*	3.2µM*	/	?	?	?
COCc1nnc(NC(=O)c2ccc(S(=O)(=O)N3CCCc4ccccc43)cc2)o1	?	-2%	-33%	-10%	16µM*	-7%
CCOc1ccccc1CNS(=O)(=O)c1ccc(-c2coc(C)n2)cc1	2%	/	/	/	/	/
COC(=O)c1ccc(/C(O)=C(\C#N)c2nc3ccccc3s2)cc1	7.6µM*	3.2µM*	/	2.8µM*	?	3%
CCn1cc(C(=O)NCc2cccnc2)c(=O)c2cc(F)c(N3CCN(C(=O)c4ccco4)CC3)cc21	0%	0%	-36%	1%	21µM*	-13%
CCOc1ccc(-n2cc(C(=O)Nc3ccccc3OCC)c3cc(OC)c(OC)cc3c2=O)cc1	0%	/	4%	/	/	/
COc1ccc(CC(=O)Nc2nc(-c3ccc(F)c(F)c3)cs2)cc1	-2%	0%	/	-4%	21µM*	-18%
O=C(O/N=C/c1ccc(Cl)cc1)C1CCCCC1	2.7µM*	1%	/	1%	-3%	-2%
O=C(NCCCN1CCN(c2ccccc2)CC1)c1nnc(Cc2c(F)cccc2Cl)o1	-2%	/	-16%	/	/	/
O=C(NC1CCC(O)CC1)c1ccc(-c2ccc(Cl)cc2)o1 (configuration not stated)	11µM*	?	/	?	?	14%
Cc1cc(C)nc(-n2nc(C)c(Sc3ccc(F)cc3)c2N)n1	11µM*	3.5µM*	16µM*	2.5µM*	?	?
Cc1cn2c(=O)cc(COc3ccc(NC(=O)c4ccc(C(C)(C)C)cc4)cc3)nc2s1	-1%	/	4%	/	/	/
CC(C)(C)n1ncc2c(=O)n(CC(=O)NCc3ccc(F)cc3)cnc21	4.3µM*	0.35µM*	8.9µM*	0.5µM*	?	4.1µM*
O=C(OCC(=O)c1ccc[nH]1)c1ccc(Cl)nc1	-1%	-2%	/	0%	0%	1%
Cc1ccc(-c2nc3ccccc3c(=O)n2O)cc1	1%	-4%	/	8%	23%	-5%
CCN(CC)C(=O)CSc1nc(-c2cccs2)cc(-c2cccs2)c1C#N	0%	-10%	-33%	-5%	16µM*	-13%
c1ccc2[nH]c(SCc3cn4ccccc4n3)nc2c1	?	?	/	?	0%	?
CCCN1CCN(CCNC(=O)Nc2ccc(OC)cc2OC)CC1	5%	/	8%	/	/	/
COc1ccc(C(=O)/C=C/c2ccc(N(C)C)cc2)c(OC)c1	11µM*	-2%	/	-7%	13%	?
CC(=O)c1sc(-c2ccccc2)cc1NS(=O)(=O)c1ccc(C)cc1	2%	-3%	/	1%	-18%	-4%
COc1cccc(/C=N/Nc2nc3ccccc3[nH]2)c1O	2.7µM*	-16%	/	-24%	4.1µM*	?
CCOC(=O)N=Nc1c(O)n(CC(=O)OC)c2ccccc12	-8%	-4%	/	-5%	0%	0%
